Activity calls are given as the source filed them.
Experiments:
[1] = test system: Plasmodium falciparum Sir2 (PF13_0152, Sir2A); test: pfSir2 binders on small-molecule microarrays, primary screen, biochemical, small-molecule microarray, 635 nm fluorescence (AID 1098); conditions: small-molecule microarray binding, fluorescence 635 nm; higher = more signal;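 further: score merges spot fluorescence intensity with its signal-to-noise ratio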
[2] = small-molecule microarray binders of probe aDKK1, primary screen, biochemical, biotinylated probe, 635/667 nm fluorescence (AID 1099); conditions: higher = more signal;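 further: score merges 667nm spot fluorescence with signal to noise across triplicate slides; reference of the scale not given here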
[3] = small-molecule microarray binders of probe aCHRDL2, primary screen, biochemical, biotinylated probe, 635/667 nm fluorescence (AID 1100); conditions: higher = more signal
[4] = splicing luciferase reporter signal modulators, primary screen, spliceosome inhibition project, cell-based, HEK293, splice +/- reporter (AID 1101); conditions: luminescence, 24 h, higher = more signal, called active from +8 up or from −8 down;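 further: HEK293 cells carrying a splicing-competent luciferase reporter gene; test concentration not given here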
[5] = target: Fibroblast growth factor 10 (Homo sapiens) (UniProt O15520); test: FGF10 binders on small-molecule microarrays, primary screen, biochemical, small-molecule microarray, 635 nm fluorescence (AID 1102); conditions: FGF10 binding, fluorescence 635 nm, higher = more signal
Sequence of Fibroblast growth factor 10 (Homo sapiens) (O15520 whole entry, looked up): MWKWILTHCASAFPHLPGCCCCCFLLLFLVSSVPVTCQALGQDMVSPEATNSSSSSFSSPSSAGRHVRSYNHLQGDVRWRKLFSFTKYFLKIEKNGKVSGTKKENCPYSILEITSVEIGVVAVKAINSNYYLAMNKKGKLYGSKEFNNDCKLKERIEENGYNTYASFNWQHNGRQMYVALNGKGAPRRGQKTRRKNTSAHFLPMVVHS

[6] = test system: glycogen synthase kinase-3 (GSK3A per assay name; protocol says GSK3B); test: GSK3 binders on small-molecule microarrays, primary screen, biochemical, small-molecule microarray, 635 nm fluorescence, GSK3A (AID 1103); conditions: small-molecule microarray binding, fluorescence 635 nm; higher = more signal; further: the record names both GSK3A and GSK3B
[7] = target: Epidermal growth factor receptor (Homo sapiens) (UniProt P00533); test: EGFR binders on small-molecule microarrays, primary screen, biochemical, small-molecule microarray, 635 nm fluorescence (AID 1104); conditions: EGFR binding, higher = more signal;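 further: score merges 667 nm emission intensity with spot signal to noise over triplicate slides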
Sequence of Epidermal growth factor receptor (Homo sapiens) (P00533 whole entry, looked up): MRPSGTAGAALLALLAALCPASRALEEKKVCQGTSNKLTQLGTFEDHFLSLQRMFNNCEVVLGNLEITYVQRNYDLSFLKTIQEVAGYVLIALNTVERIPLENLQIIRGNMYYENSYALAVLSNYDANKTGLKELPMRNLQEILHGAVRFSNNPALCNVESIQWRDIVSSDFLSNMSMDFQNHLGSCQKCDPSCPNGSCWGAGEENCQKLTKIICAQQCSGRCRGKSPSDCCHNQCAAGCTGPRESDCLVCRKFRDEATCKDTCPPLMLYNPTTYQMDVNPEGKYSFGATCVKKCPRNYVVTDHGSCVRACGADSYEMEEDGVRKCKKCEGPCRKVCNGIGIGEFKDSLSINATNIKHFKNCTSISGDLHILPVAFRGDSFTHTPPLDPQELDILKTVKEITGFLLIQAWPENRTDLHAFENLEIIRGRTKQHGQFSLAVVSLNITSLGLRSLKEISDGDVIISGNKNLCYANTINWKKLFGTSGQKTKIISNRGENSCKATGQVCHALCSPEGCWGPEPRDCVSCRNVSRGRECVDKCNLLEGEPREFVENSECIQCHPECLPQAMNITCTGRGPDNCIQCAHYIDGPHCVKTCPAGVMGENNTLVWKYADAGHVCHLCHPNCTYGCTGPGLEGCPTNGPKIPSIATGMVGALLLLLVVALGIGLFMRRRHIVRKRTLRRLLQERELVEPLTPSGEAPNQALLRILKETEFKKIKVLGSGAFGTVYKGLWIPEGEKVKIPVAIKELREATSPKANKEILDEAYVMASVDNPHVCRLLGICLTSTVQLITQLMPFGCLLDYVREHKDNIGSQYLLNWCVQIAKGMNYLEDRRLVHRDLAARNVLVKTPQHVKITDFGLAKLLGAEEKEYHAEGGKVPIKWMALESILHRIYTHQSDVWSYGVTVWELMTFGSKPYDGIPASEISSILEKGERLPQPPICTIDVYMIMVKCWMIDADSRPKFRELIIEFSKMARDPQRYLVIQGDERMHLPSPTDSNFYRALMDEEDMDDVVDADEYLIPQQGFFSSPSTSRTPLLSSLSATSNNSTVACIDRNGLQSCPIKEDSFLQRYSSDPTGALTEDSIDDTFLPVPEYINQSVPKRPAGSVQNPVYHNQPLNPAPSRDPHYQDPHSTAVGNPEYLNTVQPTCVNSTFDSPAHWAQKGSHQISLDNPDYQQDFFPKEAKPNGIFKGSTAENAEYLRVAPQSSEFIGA

[8] = target: Follistatin-related protein 3 (Homo sapiens) (UniProt O95633); test: FSTL3 binders on small-molecule microarrays, primary screen, biochemical, small-molecule microarray, 635 nm fluorescence (AID 1105); conditions: FSTL3 binding, higher = more signal;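 further: score merges emission near 667 nm and signal to noise per printed spot across three slides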
Sequence of Follistatin-related protein 3 (Homo sapiens) (O95633 whole entry, looked up): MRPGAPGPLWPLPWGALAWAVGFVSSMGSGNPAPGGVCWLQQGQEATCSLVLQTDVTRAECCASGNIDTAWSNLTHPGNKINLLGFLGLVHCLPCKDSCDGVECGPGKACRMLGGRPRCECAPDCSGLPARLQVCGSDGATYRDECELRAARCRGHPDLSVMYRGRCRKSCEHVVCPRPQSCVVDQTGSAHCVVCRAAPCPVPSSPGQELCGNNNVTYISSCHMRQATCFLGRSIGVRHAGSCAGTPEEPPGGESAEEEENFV

[9] = target: Dickkopf-related protein 1 (Homo sapiens) (UniProt O94907); test: DKK1 binders on small-molecule microarrays, primary screen, biochemical, small-molecule microarray, 635 nm fluorescence scan (AID 1106); conditions: DKK1 binding, higher = more signal;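 further: score merges emission near 667 nm with signal to noise over three replicate slides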
Sequence of Dickkopf-related protein 1 (Homo sapiens) (O94907 whole entry, looked up): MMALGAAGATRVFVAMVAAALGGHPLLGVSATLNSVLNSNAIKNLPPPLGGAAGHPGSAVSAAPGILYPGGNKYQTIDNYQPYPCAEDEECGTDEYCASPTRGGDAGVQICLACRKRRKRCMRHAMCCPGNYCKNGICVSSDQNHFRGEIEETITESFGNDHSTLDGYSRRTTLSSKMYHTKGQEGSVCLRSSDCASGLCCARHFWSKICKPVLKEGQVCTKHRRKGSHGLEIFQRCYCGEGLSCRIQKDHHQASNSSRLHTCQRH

[10] = test system: Inhibin beta A chain (activin A); test: INHBA (activin A) binders on microarrays, primary screen, biochemical, small-molecule microarray, 635 nm fluorescence scan (AID 1107); conditions: small-molecule microarray binding, higher = more signal;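 further: mouse activin A protein probed at 4.33 µg/mL on printed slides; score merges bound-protein fluorescence near 667 nm with spot signal-to-noise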

Row | Compound | composite z-score [1] | composite z-score [2] | composite z-score [3] | z-score [4] | composite z-score [5] | composite z-score [6] | composite z-score [7] | composite z-score [8] | composite z-score [9] | composite z-score [10]
1 | CO[C@@H]1COC(=O)CC=C[C@@H](C)[C@@H]2C=C[C@@H](O)[C@@H](COC(=O)CC=C[C@H]1C)O2 | 0.661 | -0.325 | -1.08 | -0.953 (inactive) | 0.954 | 0.524 | 0.935 | 1.48 | 0.804 | 1.12
2 | CCOC(=O)NN=C1C[C@@H](O)[C@@H](O)[C@@H]2[C@@H]3C(=O)N(C(C)(C)C)C(=O)[C@@H]3CC[C@@H]12 | -0.241 | 0.166 | 0.599 | 0.172 (inactive) | 0.34 | -1.09 | 0.43 | -1 | -0.567 | -2.83
3 | C[C@H]1Cc2c(-c3ccccc3)nc3c(c2CO1)CN(CCOc1ccccc1)CC3 | 1.21 | -0.357 | -0.815 | -0.512 (inactive) | 1.19 | 1.28 | 0.65 | 1.29 | 0.94 | 0.127
4 | Cc1ccc(F)cc1S(=O)(=O)N[C@@H]1CCN(Cc2ccc(CC(C)C)cc2)C1 | -0.242 | -0.389 | -0.24 | 1.1 (inactive) | -0.253 | -1.12 | -0.397 | -0.301 | -0.0911 | 0.346
5 | C[C@@H](c1ccccc1)N1C(=O)[C@H]2[C@H]3[C@H](O)[C@H](O)CC(=NOC[C@@H](O)COCc4ccco4)[C@@H]3CC[C@H]2C1=O | 0.693 | -0.349 | -0.402 | -0.115 (inactive) | -0.953 | -0.468 | -0.0809 | -1.31 | -1.03 | -0.365
6 | O=C1CCCC=C1C(O)CCOCc1ccccc1 (stereo not given) | 0.265 | -0.229 | -0.513 | 0.322 (inactive) | 0.154 | -0.391 | 0.255 | -0.0207 | 0.428 | 0.13
7 | CC1CC/C=C\[C@H]2OC34C=CCN(Cn5nnc6ccccc65)C(=O)[C@H]3N(CCO)C(=O)[C@@H]4C2C(=O)O1 (stereo not given in full) | 2 | -0.559 | 0.514 | -1.58 (inactive) | -1.16 | 0.476 | -1.01 | 0.0695 | -0.52 | 1.19
8 | CC(C)(C)N1C(=O)[C@H]2[C@H]3[C@H](O)[C@H](O)CC(=NO[C@@H]4O[C@H](CO)[C@@H](O)[C@H](O)[C@H]4O)[C@@H]3CC[C@H]2C1=O | 0.756 | -0.393 | -0.854 | 0.519 (inactive) | 0.522 | 0.869 | 0.768 | 1.01 | 1.15 | 0.911
9 | O[C@@H](Cc1ccccc1)[C@H]1C2C=CCCC(c3ccccc3)=C2CN1Cc1cccc(Cl)c1 (stereo not given in full) | 0.0167 | -0.0232 | 0.7 | -0.205 (inactive) | 0.653 | 0.913 | 0.21 | 0.847 | 0.473 | 0.264
10 | CC(C)=C1C(=O)C(c2ccccc2)=C2CN3C(=O)N(CCc4ccccc4)C(=O)[C@]3(Cc3ccc(F)cc3)[C@H]21 | -0.0467 | 0.993 | 1.21 | 0.762 (inactive) | -0.625 | -0.643 | -2.06 | -0.655 | -1.92 | 0.51
11 | O=C1[C@H]2[C@H]3[C@H](O)[C@H](O)CC(=NO[C@@H]4O[C@H](CO)[C@@H](O)[C@H](O)[C@H]4O)[C@H]3CC[C@H]2C(=O)N1Cc1ccc2c(c1)OCO2 | 0.381 | 0.215 | 0.821 | -0.0194 (inactive) | -0.0585 | -0.417 | -0.678 | -0.387 | -0.899 | -0.401
12 | Cc1cc2c(nc1C)CCCN2CC(C)ON=C1[C@H]2CCn3c(=O)n(-c4ccccc4)c(=O)n3[C@H]2[C@H](O)[C@@H]2O[C@H]12 (stereo not given in full) | 0.508 | -0.013 | -0.499 | -0.736 (inactive) | 0.618 | 1.1 | 0.822 | 0.828 | 0.686 | 0.693
13 | O=C1C[C@@H](O)[C@@H](O)[C@@H]2[C@@H]3C(=O)N(c4ccc(F)cc4F)C(=O)[C@@H]3CC[C@@H]12 | 0.341 | -0.343 | -0.602 | 0.337 (inactive) | 0.627 | 0.169 | 0.463 | 0.447 | 0.612 | 0.199
14 | C[C@H](c1ccccc1)N1C(=O)[C@H]2[C@H]3[C@H](O)[C@H](O)CC(=O)[C@@H]3CC[C@H]2C1=O | -0.0226 | -0.0352 | -0.394 | 0.737 (inactive) | 0.615 | -0.0137 | 0.268 | 0.344 | 0.822 | -1.79
15 | O=C1C[C@@H](O)[C@@H](O)[C@@H]2[C@@H]3C(=O)N(C4CCCCC4)C(=O)[C@@H]3CC[C@H]12 | 0.523 | -0.376 | -0.711 | 0.804 (inactive) | 0.438 | 0.919 | 0.634 | 0.553 | 0.718 | -0.294
16 | CCOC(=O)C[C@H]1[C@H](OC(=O)c2ccc(C(=O)c3ccccc3)cc2)[C@@H](NC(=O)c2ccc(-c3ccccc3)cc2)c2cc(OCCCO)ccc2N1C(=O)c1ccc2ccccc2n1 | 1.02 | -0.301 | -0.432 | -0.784 (inactive) | 1.29 | 0.838 | 0.519 | 0.775 | 0.606 | 0.23

Row | Compound | composite z-score [1] | composite z-score [2] | composite z-score [3] | z-score [4] | composite z-score [5] | composite z-score [6] | composite z-score [7] | composite z-score [8] | composite z-score [9] | composite z-score [10]
17 | CC(=O)OC[C@H]1O[C@H](CC=NOC[C@@H](C)[C@H](OCc2ccccc2)C(C)C)C=C[C@@H]1OC(C)=O | -0.15 | -0.262 | -0.478 | 0.955 (inactive) | -0.17 | 0.1 | 0.0284 | 0.523 | 0.169 | -0.0543
18 | CS(=O)(=O)CCOC(=O)C1=CC(CCCO)=CC(c2cccs2)N(Cc2cccc(OC(F)(F)F)c2)C=C1C(=O)OCCS(C)(=O)=O (stereo not given) | 0.811 | 0.674 | 0.742 | 0.538 (inactive) | 0.739 | 0.873 | -0.37 | 0.14 | -0.06 | 0.915
19 | CCc1cccc(NC(=O)O[C@H]2[C@H](OC(=O)Nc3ccc4c(c3)OCO4)[C@@H](OC(=O)Nc3ccc4c(c3)OCO4)[C@@H](OC)O[C@@H]2CO)c1 | 0.402 | -0.144 | -0.0627 | -0.637 (inactive) | 1.38 | 1.35 | 0.446 | 1.32 | 0.583 | 0.863
20 | CC(C)(C)N1C(=O)[C@H]2[C@H]3[C@H](O)[C@H](O)CC(=NOCc4ccccc4)[C@@H]3CC[C@H]2C1=O | 0.616 | -0.192 | 0.24 | -1.07 (inactive) | 0.97 | 0.535 | 0.455 | 0.988 | 1.59 | 0.528
21 | COC(=O)[C@H](C)NC(=O)CCC1CC(OC(=O)NCc2ccc3c(c2)OCO3)CC2(CCCC(COC(=O)NCCOc3ccccc3)O2)O1 (stereo not given in full) | 0.46 | -0.211 | -0.636 | -2.8 (inactive) | 0.658 | 1.29 | 0.536 | 0.649 | 0.679 | 0.0689
22 | CO[C@H]1COC(=O)[C@@H]2CCCN2C(=O)[C@@H](C)COC(=O)CC=C[C@@H]1C | 0.474 | -0.342 | -0.919 | 0.00841 (inactive) | 0.618 | 1.05 | 1.15 | 1.11 | 1.1 | -0.24
23 | C#CCCCON=C1C[C@@H](O)[C@@H](O)[C@@H]2[C@@H]3C(=O)N(Cc4ccccc4)C(=O)[C@@H]3CC[C@H]12 | 1.43 | -0.369 | -0.417 | -0.658 (inactive) | 0.388 | 0.147 | 1.03 | 0.29 | 0.525 | 0.269
24 | COC(=O)CC=C[C@H](C)[C@@H](OCc1ccccc1Br)C(C)C | -0.0201 | -0.371 | -0.397 | -0.76 (inactive) | 0.321 | -0.243 | 0.195 | 0.285 | 0.292 | 0.0114
25 | Cc1cc2c(nc1C)CCCN2CC(O)CN1CCN(C)CC1 (stereo not given) | 0.478 | 0.859 | 0.337 | 0.154 (inactive) | 0.721 | 0.132 | 0.752 | 0.79 | 1.02 | -1.07
26 | CN(C)CCCNC(=O)[C@@H]1c2ccccc2C(=O)N(Cc2cc(F)cc(C(F)(F)F)c2)[C@H]1c1ccc(CO)cc1 | 1.75 | -0.132 | 0.17 | -1 (inactive) | 0.159 | 0.922 | 0.368 | -1.1 | 0.0959 | -0.217
27 | O=C1[C@H]2[C@H]3[C@H](O)[C@H](O)CC(=NOCc4ccccc4)[C@H]3CC[C@H]2C(=O)N1C[C@@H]1CCCO1 | 0.565 | 0.114 | -0.418 | 0.0221 (inactive) | 0.863 | 0.632 | 0.582 | 0.728 | 1.11 | -0.209
28 | CCCCC(=C=CC[C@H](O)c1ccccc1OCCO)C[C@H](O)COCc1ccccc1 | 1.45 | -0.001 | 0.309 | -0.139 (inactive) | 0.0624 | -0.285 | -0.792 | -0.349 | -0.355 | 0.778
29 | CC(CCN1CCCCc2nc(C)c(C)cc21)=NOC(C)CN1CCCc2nc(C)c(C)cc21 (stereo not given) | 1.53 | 0.699 | -0.324 | 0.506 (inactive) | 1.35 | 1.32 | 1.56 | 1.47 | 1.05 | 1.5
30 | CC(C)OC(=O)C=C1C[C@@H](c2ccc(C#N)cc2)O[C@@H](c2ccc(C#N)cc2)O1 | 1.07 | 0.738 | 0.407 | -0.159 (inactive) | 1.44 | 1.29 | 0.87 | 1.4 | 0.189 | -0.106
31 | COc1ccc([Si](C)(C)[C@H]2[C@H](CCO)O[C@@]3(C(=O)N(Cc4cccc(NC(=O)[C@H](C)O)c4)c4ccccc43)[C@@H]2C)cc1 | 1.01 | -0.146 | -0.026 | -2.55 (inactive) | 1.01 | 0.738 | 0.382 | 0.901 | 0.507 | 0.106

Reference: PubChem BioAssay
